Test results: PubChem BioAssay AID686979 (National Center for Advancing Translational Sciences (NCATS), 2013)
The campaign covered roughly 420,000 compounds. About 50,000 (12%) were called active. A call without a number means that no potency is given here. Roughly 26% stayed inconclusive and do not appear here. Calls come from the whole dose curve; as a rule, active = well fitted inhibition curve with a large enough effect; inconclusive = small, poorly fitted or top-dose-only effect; inactive = flat fitted curve, though single readings scatter. This excerpt belongs to a sample that is enriched for actives.

Experiment: qHTS for Inhibitors of human tyrosyl-DNA phosphodiesterase 1 (TDP1): qHTS in cells in presence of CPT; note: nearly all actives have a fitted effect of over 55% in size
Conditions: chicken DT40 Tdp1-/-;hTDP1 cells + 20 nM CPT, ATP luminescence, 48 h; series mostly up to 46.2 µM
Procedure, shortened: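 Chicken DT40 Tdp1-/- cells stably complemented with human TDP1 were seeded at 400 cells/well in medium containing 20 nM camptothecin, exposed to pin-transferred compounds, and grown at 37 °C for at least 48 hr. Viability was read as ATP luminescence.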
Potency is the fitted concentration of half-maximal effect.

| SMILES | Potency |
| --- | --- |
| O=C(NCc1cc(F)cc(C(F)(F)F)c1)C1CCC(=O)N(C2CCCC2)C1 (configuration not stated) | inactive |
| O=C(CN1CCOCC1)Nc1cccc([N+](=O)[O-])c1 | inactive |
| COc1cccc(CNC(=O)C2CCCN(c3ncnc4c3nc3n4CCCCC3)C2)c1 (configuration not stated) | 23.1 µM (active) |
| Cc1ccc(C(=O)Nc2nc(N)n(-c3ccccc3)n2)cc1 | inactive |
| COC(=O)c1ccccc1C(=O)NCc1nc(N2CCCC2)c2cccc(C)c2n1 | inactive |
| COC(=O)CCCCC1=CCC2C(=O)C=C(O)C2C1 (configuration not stated) | inactive |
| Cc1c(C(=O)NCC2CCCN(C)C2)cnn1-c1nccc(-c2ccco2)n1 (configuration not stated) | inactive |
| Cn1nccc1CNC(=O)c1ccnn1C | inactive |
| COc1ccc(NC(=O)CCCC(=O)c2ccccc2)cc1 | inactive |
| Cc1nc(SCC(=O)N2CCN(c3ccccc3)CC2)[nH]c(=O)c1C | inactive |
| COc1ccc(NC(=O)CN2C(=O)CSC2=O)cc1 | inactive |
| O=C(C1CCC(Cn2c(=O)c3sccc3n(Cc3ccccc3F)c2=O)CC1)N1CCCCC1 (configuration not stated) | 23.1 µM (active) |
| COCCNC(=O)CSc1nc2sccc2c(=O)n1-c1ccccc1 | inactive |
| COc1ccccc1-n1nnnc1S(=O)(=O)Cc1ccc(Cl)cc1 | 5.8 µM (active) |
| NS(=O)(=O)c1ccc(N=Cc2ccc(Br)s2)cc1 | inactive |
| C/C(=N\NC(=O)OC(C)(C)C)c1ccc[nH]1 | inactive |
| O=C(c1cc(COc2c(F)cccc2F)on1)N1CCSCC1 | inactive |
| COC(=O)c1sc(N2CCN(Cc3ccccc3)CC2)nc1N | inactive |
| O=C(NC1CCCCC1)c1ccc2c(=O)n(CC3CCCO3)c(=O)[nH]c2c1 (configuration not stated) | inactive |
| O=C(Nc1ccc(N2CCOCC2)c(Cl)c1)c1ccc(S(=O)(=O)N2CCOCC2)cc1 | inactive |
| CC(=O)c1cc(-c2ccccc2)[nH]c1N1CCCC1 | 16.4 µM (active) |
| CCn1c(SCC(=O)NC2=NCCS2)nnc1C(C)NC(=O)c1ccccc1F (configuration not stated) | inactive |
| Cc1ccccc1NC(=O)c1ccccc1NS(=O)(=O)c1cccc2cccnc12 | inactive |
| O=Cc1c(NCCc2cccc(F)c2)c2ccccc2[nH]c1=O | inactive |
| Cc1ccc(C)c(S(=O)(=O)n2nc(C)c(S(=O)(=O)N3CCC(C)CC3)c2C)c1 | inactive |
| OC(CBr)C[n+]1cccc2cc(Br)ccc21 (configuration not stated) | 4.47 µM (active) |

| SMILES | Potency |
| --- | --- |
| CCCCCC(=O)N1C[C@H](O)[C@@H](n2cc(COC(=O)c3ccccc3)nn2)C[C@@H]1c1ccc(C)cc1 | 0.82 µM (active) |
| COc1ccc(OC)c(NC(=O)/C=C/c2ccc(C)o2)c1 | inactive |
| O=C(COC(=O)c1c(Cl)cccc1Cl)Nc1cccc(S(=O)(=O)NC2=NCCCCC2)c1 | inactive |
| Cc1ccc(C(=O)N2CCCC(c3ccccc3)=N2)cc1 | inactive |
| COc1cc2nc(SCC(=O)Nc3ccccc3F)n3nc(-c4ccccc4)nc3c2cc1OC | inactive |
| N#CCc1ccc(NC(=O)c2ccccc2C(=O)Nc2ccc(CC#N)cc2)cc1 | inactive |
| CCOc1ccccc1Nc1ccc2nonc2c1[N+](=O)[O-] | inactive |
| COC(CNC(=O)c1ccc2c(c1)ncn2-c1cc(C)cc(C)c1)OC | inactive |
| COc1ccc(Cc2nnc(SC)[nH]c2=O)cc1 | 12.6 µM (active) |
| Cc1cccc(CC2(O)C(=O)Nc3ccccc32)n1 (configuration not stated) | inactive |
| Cc1cccc(NC(=O)CCN2CC(C)CC(C)C2)c1 (configuration not stated) | inactive |
| CCOC(=O)c1ccc(NC(=S)N2CCCC2)cc1 | inactive |
| CCOC(=O)C1CCN(Cc2c(C(=O)N3CCOCC3)nc3c(C)cccn23)CC1 | inactive |
| COc1cccc(OCc2nnc3n2N=C(c2ccccc2)C(CC(=O)O)S3)c1 (configuration not stated) | inactive |
| CCc1nc2c(OCC(=O)C(C)(C)C)cccn2c1N(C)C(=O)c1ccccc1F | inactive |
| CN(C)c1cc[n+](Cc2ccccc2)cc1 | 0.58 µM (active) |
| CC12CCCCC1=CC(=O)CC2 (configuration not stated) | inactive |
| CC(=O)c1sc(NC(=O)c2ccc(C)cc2)nc1C | inactive |
| O=C(CC(c1cccs1)N1Cc2ccccc2C1=O)Nc1ccc(F)cc1F (configuration not stated) | 20.6 µM (active) |
| O=C(NC1CCCC1)C1CC(=O)N(c2ccc(F)cc2)C1 (configuration not stated) | inactive |
| O=C(O)CCn1c(Cc2ccccc2)nc2ccccc21 | inactive |
| O=C(CCl)N(Cc1cccc([N+](=O)[O-])c1)c1cccc(Cl)c1 | 2.31 µM (active) |
| Cc1nccn1-c1ccc(NC(=O)[C@H]2O[C@@H](n3cnc4c(N)ncnc43)[C@H](O)[C@@H]2O)cc1 | inactive |
| O=C1c2ccccc2C2=Nc3ccccc3SC(c3ccccc3F)C12 (configuration not stated) | 14.6 µM (active) |
| CC(OC(=O)CCc1nc(=O)c2ccccc2n1C)C(=O)NCc1ccc2c(c1)OCO2 (configuration not stated) | inactive |
| O=C(NCCc1ccc(Cl)cc1)C1CCCN1C(=O)NCc1ccccc1 (configuration not stated) | inactive |

| SMILES | Potency |
| --- | --- |
| COc1cccc(N(C(=O)CNC(=O)c2ccco2)C(C(=O)NC2CCCCC2)c2cccnc2)c1 (configuration not stated) | inactive |
| O=C(/C=C/c1ccc([N+](=O)[O-])o1)NNC(=O)c1ccc(F)cc1 | 3.26 µM (active) |
| CC(=O)N1CCc2cc(S(=O)(=O)NC3CCCCC3)ccc21 | inactive |
| COc1ccccc1CC(=O)NCCc1c[nH]c2ccccc12 | inactive |
| Cn1c(SCC(=O)N2CCCC2)nnc1-c1ccc2c(c1)OCO2 | inactive |
| CN(CC(=O)NC1CCCC1)S(=O)(=O)c1cnc[nH]1 | inactive |
| Cc1c(Cl)cccc1NC(=O)C1CCCN(C(=O)c2cnn(-c3ccccc3)c2-n2cccc2)C1 (configuration not stated) | 23.1 µM (active) |
| O=C(COC(=O)c1cccc(Cl)c1)NC1CCCCCCC1 | inactive |
| COCCSc1nnc(NC(=O)CCS(=O)(=O)Cc2ccccc2)s1 | inactive |
| C[C@H](CO)N1C[C@H](C)[C@@H](CN(C)C(=O)NC2CCCCC2)Oc2ccc(NC(=O)c3ccncc3)cc2C1=O | inactive |
| COc1cccc(OC)c1C(=O)Nc1sc2c(c1C(N)=O)CCCC2 | inactive |
| c1ccc(C2=Nc3cccc4cccc(c34)N2)cc1 | 7.31 µM (active) |
| COc1ccc2oc(=N)c(C(=O)Nc3ccc(Br)cc3)cc2c1 | inactive |
| Cc1ccc(NC(=O)Nc2cccc(C(F)(F)F)c2)nc1 | inactive |
| COc1cc(/C=C/C(=O)OCC(=O)c2ccccc2)cc(OC)c1OC | inactive |
| Cc1ccc(NC(=O)COC(=O)CN2CCCCCC2=O)c(C)c1 | inactive |
| O=C(Nc1ccc(C(=O)O)c(O)c1)c1ccccc1 | inactive |
| O=C(/C=C/c1ccc2c(c1)OCO2)NCc1ccc(F)cc1 | inactive |
| O=C(COC(=O)Cc1ccc(Cl)cc1Cl)NCc1ccco1 | inactive |
| Cc1cc(C)c(OCC(=O)N(Cc2cccs2)C2CCS(=O)(=O)C2)c(C)c1 (configuration not stated) | inactive |
| Cc1cc2nc(NC(=O)c3ccc(S(=O)(=O)N4CCOCC4)cc3)sc2cc1C | inactive |
| CCOC(=O)C(=Cc1ccccc1)C(=O)c1ccccc1 | 18.4 µM (active) |
| O=C(Nc1ccccc1)C1CC(=O)n2c(nc3ccccc32)N1 (configuration not stated) | inactive |
| COc1cc(OC)cc(C2=Cc3ccccc3C(CC(=O)c3ccco3)N2c2ccc(-c3cnc(OC)nc3)cc2)c1 (configuration not stated) | inactive |
| O=S1(=O)CCN(Cc2ccccc2)CC1 | inactive |
| COC(=O)C[C@H]1C[C@@H]2c3cc(NC(=O)Nc4ccccc4)ccc3O[C@@H]2[C@@H](CO)O1 | inactive |

| SMILES | Potency |
| --- | --- |
| COc1ccc(NC(=O)NCc2ccc3c(c2)OCO3)c(OC)c1 | inactive |
| CC(Nc1ccc([N+](=O)[O-])cc1[N+](=O)[O-])c1ccccc1 (configuration not stated) | inactive |
| CCc1noc(C)c1C(=O)OCC(=O)c1ccc(NC(=O)CC(C)C)cc1 | 20.6 µM (active) |
| O=C(NCc1ccco1)c1cccc(-c2ccc3nncn3c2)c1 | inactive |
| Clc1ccc(CN2CCCCCC2)cc1Cl | inactive |
| CC(=O)Nc1ccc(-c2csc(NC=C3C(=O)OC(C)(C)OC3=O)n2)cc1 | inactive |
| O=C(COC(=O)/C=C/c1cccs1)NC1CCCCC1 | inactive |
| Cc1ccc(/C=N/NC(=S)Nc2cccc(S(=O)(=O)N(C)C)c2)o1 | 4.61 µM (active) |
| Cc1ccc(NC(=O)CSc2nnc3[nH]c(=O)cc(C)n23)cc1Cl | inactive |
| COc1ccc(/C=C(\C#N)C(=O)ONC2=NCCCCC2)cc1 | 16.4 µM (active) |
| CCOCCCNC(=O)c1cn(CC(C)C)c(=O)c2c1c1ccccc1n2C | inactive |
| Cc1cc(Nc2ccc(C)c(C)c2)n2ncnc2n1 | inactive |
| COCCNC(=S)N1CCN(C)CC1 | inactive |
| COc1ccc(CC(=O)NC2CCSc3ccccc32)cc1OC (configuration not stated) | inactive |
| Cc1nc2ccccc2n1CC(=O)N/N=C/c1cccs1 | inactive |
| COc1cccc(/C=C(/CC(=O)Nc2ccc(N3CCOCC3)cc2)c2nc3ccccc3s2)c1 | inactive |
| CC1CCN(C(=S)c2cccc(O)c2)CC1 | inactive |
| O=C(NCCS(=O)(=O)N1CCN(c2ccccc2)CC1)c1ccco1 | inactive |
| Cc1cc(Cl)nc(NC(=O)Nc2cccc(Cl)c2)n1 | inactive |
| CCOc1ccc(N2CC(c3nc4ccccc4n3CCOc3ccc(OC)cc3)CC2=O)cc1 (configuration not stated) | 20.6 µM (active) |
| COC(=O)CNC(=O)c1ccccc1[N+](=O)[O-] | inactive |
| CCCCc1c(-c2ccc(Br)cc2)ncn1CCc1ccccc1OC | 1.3 µM (active) |
| OC(COCC1COc2ccccc2O1)CN1CCN(c2ccc(F)cc2)CC1 (configuration not stated) | 13 µM (active) |
| CCOC(=O)C(Sc1ncc(C#N)c(N)n1)C(C)C (configuration not stated) | inactive |
